Measured values as given in PubChem BioAssay AID2472 (National Center for Advancing Translational Sciences (NCATS), 2010).
Several values for one entry are separate records, joined by “and”; a condition that tells them apart may be missing. Equal values may be shown once. The whole screen tested about 290,000 compounds, of which about 2,000 (0.69%) were called active. No stated cut-off is given here; in the data, active means activity change below about -30%; inactive means the rest, inconclusive results apart. Only a selection was taken, and actives are over-represented in it overall.

Test: qHTS Assay for Inhibitors of Fructose-1,6-bisphosphate Aldolase from Giardia Lamblia: Coupling assay counterscreen
Settings: coupling enzyme system counterscreen, AmpLite Red fluorescence; at 58.2 µM (top of the series)
Source text: MLPCN Grant: MH085699-01 Assay Provider: Osnat Herzberg, University of Maryland NCGC Assay Overview: The objective of this project is to obtain compounds that inhibit Giardia lamblia growth. G. lamblia is a human pathogen which afflicts impoverished nations; it is the most common cause of outbreaks of diarrhea in the United States. During the course of our study of potential drug targets in Giardia, we have identified the Class II (Zn2+ functions in electrophilic catalysis) fructose-1,6-bisphosphate aldolase (FBPA) as an excellent candidate for drug targeting. FBPA is a key glycolytic pathway enzyme, essential for G. lamblia survival. The human FBPA belongs to the Class I aldolases, which have a different substrate binding site structure and a radically different catalytic mechanism (employing a lysine-Schiff base intermediate). Therefore, affinity-based or mechanism-based inhibitors of the Giardia FBPA are expected not to interfere with the catalytic function of the human FBPA. A glyceraldehyde-3-phosphate dehydrogenase/triose phosphate isomerase/NAD/arsenate coupled assay was adapted to the 1536-well HTP format for use in the primary screen. This was done by coupling it to a diaphorase/resazurin/resorufin reaction that can be monitored by fluorescence (excitation, 544 nm; emission, 590 nm). Compounds identified in this screen will be further evaluated by coupling the […]/triose phosphate isomerase/NADH assay to a phenazine methosulfate/tetranitroblue tetrazolium color reaction. False positives due to the dehydrogenases and diaphorase inhibition will be eliminated, and selectivity assay will triage inhibitors of mammalian triose phosphate isomerase and the Class I FBPA. G. lamblia FBPA inhibitors identified by the in vitro analyses will be examined for growth inhibition of Giardia trophozoites, and for cytotoxicity in human cells. This assay specifically addresses whether activity observed in the primary screen (AID 2451) is related to inhibition of the coupling assay used, as opposed to inhibition of aldolase. Actives in this assay are considered inconclusive for activity against aldolase.
NCGC Assay Protocol: Step,Parameter,Value,Description 1,Coupling enzyme reagent,2 uL,glyceraldehyde-3-phosphate 2,Compound,23 nL,3.68 nM-57.5 uM final concentration 3,Time,10 min,RT Incubation 4,Substrate/detection Reagent,2 uL,Substrate + enzyme coupling system + AmpLite Red kit 5,Time,20 min,RT Incubation 6,Detector,525 nm/598 nm (Fluorescence),ViewLux Fluorescence Read (Read 1) Notes: 1,Medium-binding black solid-bottom Kalypsys plates. FRD or Kalypsys dispenser. 2,Compound Library (10 mM ,1:5 dilution). Pin-transferred for a [final] range of 3.68 nM-57.5 uM. 3,RT incubation 4,FRD or Kalypsys dispenser, 2 uL of reaction mixture. Bottle kept at 4C and covered in foil to protect from light. 5,RT incubation 6,ViewLux Protocol 1194; Excitation filter wheel A (525/20 Pol; BODIPY TMR FP), Emission filter wheel B (598/25 S; BODIPY TMR FP S). Keywords: Fructose-bisphosphate aldolase, FBPA , Giardia lamblia , Giardia, HTS, Inhibitors
On the % scale 0 is the no-effect control and ±100 the full control effect.

Row | Structure (SMILES) | activity change, negative = inhibition
1 | CCOC(=O)C1CCCN(S(=O)(=O)c2ccc(-n3cnnn3)c(C)c2)C1 (configuration not stated) | 2.06% (inactive)
2 | COC(=O)CCCC1=CC2=CC(=O)C(C)(OC(=O)c3cccs3)C(=O)C2=CN1CC1CC1 (configuration not stated) | -36.8% (active) and -32.4% (active)
3 | COc1cccc(-c2coc3cc4oc(=O)c(CC(=O)O)c(C)c4cc23)c1 | 12.3% (inactive)
4 | CCn1nccc1C(=O)Nc1ccc(Cl)c(Cl)c1 | 0.939% (inactive)
5 | CS(=O)(=O)c1sc2nc(-c3ccccc3)cc(-c3ccccc3)c2c1N | 1.12% (inactive)
6 | CCCCN=C1C([N+](=O)[O-])=CC=C2C1=NC1(CCCCC1)N2O | -41.7% (active)
7 | Cc1[nH][nH]c(=O)c1C(c1ccc(-c2ccc(Cl)cc2)o1)c1c(C)[nH][nH]c1=O | -48.6% (active)
8 | COc1ccc(Br)cc1C1C2C=CCC(C)C2C(=O)N1Cc1ccccc1 (configuration not stated) | 4.05% (inactive)
9 | COC(=O)C1=C(C)N(Cc2ccccc2)C2=C3C(=O)N(c4ccccc4)C(=O)C3[C@@](O)(C(=O)OC)C(=O)N2C1c1ccccc1 (some centres not stated) | 1.55% (inactive) and 0.598% (inactive)
10 | O=[N+]([O-])c1ccc(O)c(/C=N/Nc2ccccc2[N+](=O)[O-])c1 | 0.257% (inactive)
11 | COc1c(O)c2c(=O)cc(OC)c3c4c(OC)cc(=O)c5c(O)c(OC)c6c(c(c1C[C@@](C)(O)[C@H]6C(C)=O)c23)c54 | -12.5% (inactive)
12 | Cc1ccc2cc3cc(C(=O)N4CCCCCC4)oc3nc2c1 | -75.9% (active)
13 | CN(C)C(=O)CSc1n[nH]c(-c2ccco2)n1 | -32.9% (active)
14 | COC1=C(N2CCOCC2)C(=O)c2ccccc2C1=O | -31.1% (active)
15 | CC(=O)c1c(-c2ccccc2)c2ccccc2[nH]c1=O | 7.44% (inactive)
16 | COC(=O)c1ccc(NC(=O)CSc2nnc(CNc3ccc(OC)cc3)n2C)cc1 | -19.7% (inactive)
17 | Cc1ccc(-c2nc3ccccc3[nH]c2=O)cc1 | 1.32% (inactive)
18 | O=Cc1cn(-c2ccccc2)nc1-c1ccccn1 | 0.364% (inactive)
19 | Cc1ccc(CSCCNC(=O)CN(c2ccc(F)cc2)S(C)(=O)=O)cc1 | -1.38% (inactive)
20 | O=C(Nc1cccc([N+](=O)[O-])c1)N1CCc2ccccc2C1 | -5.24% (inactive)
21 | CC(C)(c1ccccc1)c1ccc(OCCN2CCCC2)cc1 | 1.45% (inactive)
22 | Cc1ccc(CNC(=O)C2(C(F)(F)F)C/C(=C\CCO)CCCO2)o1 (configuration not stated) | 3.8% (inactive)

Row | Structure (SMILES) | activity change, negative = inhibition
23 | O=c1c(O)c(Br)ccc2c(Br)c(O)c(O)c(O)c12 | -45.3% (active)
24 | CC(C)N1CCc2c(sc(NC(=O)Cc3ccccc3)c2C#N)C1 | -3% (inactive)
25 | O=[N+]([O-])c1ccc(Sc2n[nH]c(-c3ccco3)n2)nc1 | 3.58% (inactive)
26 | CCOC(=O)c1cc2c(ccn2C)n1CC(=O)N1CCC(C)CC1 | -41.2% (active)
27 | CCN(CC)c1ccc2cc(C(N)=O)/c(=N\NC(=O)c3ccncc3)oc2c1 | -7.4% (inactive)
28 | C=CCOc1ccccc1/C=N/NC(=O)Cc1ccccc1 | 3.68% (inactive)
29 | COc1ccc(NC(=O)CCn2ccnc2)c(OC)c1 | 5.46% (inactive)
30 | CCCc1cc(=S)n2c([nH]c3ccccc32)c1C#N | -7.83% (inactive)
31 | COc1ccc(NC(=O)C2CCC(CNC(=O)[C@@H]3Cc4ccccc4CN3)CC2)cc1 (some centres not stated) | 0.0857% (inactive)
32 | O=C(O)c1cc(S(=O)(=O)NC2CCCc3ccccc32)ccc1O (configuration not stated) | 20.1% (inactive)
33 | Cc1noc(C)c1C(=O)N1CCOCC1 | 0.778% (inactive)
34 | Cc1ccc(OCCOCCOc2ccc(Br)cc2/C=N\NC(=O)c2ccncc2)cc1 | -5.74% (inactive)
35 | COc1ccc(OCC(=O)Nc2ccc(NC(=O)c3ccco3)c(C)c2)cc1 | -0.451% (inactive)
36 | CC(=O)Nc1ccc(N2C(=O)C3C4C=CC(CC4)C3C2=O)cc1 (configuration not stated) | -0.366% (inactive)
37 | CCn1nccc1C(=O)Nc1ccc(S(=O)(=O)NC23CC4CC(CC(C4)C2)C3)cc1 | -40.9% (active)
38 | Cc1cc(C)cc(NC(=O)NCc2ccccn2)c1 | -0.5% (inactive)
39 | C=CCc1ccccc1OCC(=O)N/N=C/c1ccccc1OCC | -30.1% (active)
40 | Nc1nc2c(nc(Cl)n2C2OC(CO)C(O)C2O)c(=O)[nH]1 (configuration not stated) | 1.07% (inactive)
41 | Cc1nc(Nc2ccccc2F)c2nnn(Cc3ccccc3Cl)c2n1 | 1.81% (inactive)
42 | CC(C)CNS(=O)(=O)c1ccc(CCC(=O)NCc2ccc(Cl)cc2)cc1 | 2.27% (inactive)
43 | Cc1ccc(C(=O)N(CC(=O)NC2CCCC2)c2ccc(F)cc2)s1 | -3.12% (inactive)
44 | CC[N+](C)(CC)CCC[n+]1c(-c2ccccc2)c2cc(N)ccc2c2ccc(N)cc21 | -38.7% (active)

Row | Structure (SMILES) | activity change, negative = inhibition
45 | CC1(OC(=O)CCc2ccccc2)C(=O)C=C2C=C(c3ccc(C#N)cc3)N(CCc3ccccn3)C=C2C1=O (configuration not stated) | -28.3% (inactive) and -0.189% (inactive)
46 | CC1C(=O)C(C)C(c2ccc(O)cc2)NC1c1ccc(O)cc1 (configuration not stated) | -1.45% (inactive)
47 | Oc1ccc(N=Cc2sc3ccccc3c2Cl)cc1 | -45.3% (active)
48 | CC(=O)OCC(NC(=O)C(Cc1ccccc1)NC(=O)OC(C)(C)C)C1OC(n2ccc(=O)[nH]c2=O)C(OC(C)=O)C1OC(C)=O (configuration not stated) | 0.391% (inactive)
49 | COc1ccc(C(=O)CCc2ccccc2O)c(OC)c1 | -0.998% (inactive)
50 | CCN(CC)c1ccc(/C=N/Nc2nc(C)cc(C)n2)c(O)c1 | -8.39% (inactive)
51 | CC1(OC(=O)C2CCCC2)C(=O)C=C2C=C(c3ccc(C#N)cc3)OC=C2C1=O (configuration not stated) | -0.443% (inactive)
52 | O=C(Nc1ccc2nccnc2c1)c1ccco1 | -1.38% (inactive)
53 | O=C1C(c2ccccn2)=[N+]([O-])c2ccccc21 | -40.5% (active)
54 | COCCNC(=O)Nc1ccc2nc(-c3ccco3)c(-c3ccco3)nc2c1 | -35% (active)
55 | Oc1cc2c(cc1O)CN(C(=S)NCCc1ccc(Cl)cc1)CCC2 | -10.5% (inactive)
56 | O=C(NCc1ccco1)O[C@@H]1C(=O)c2cc(Br)ccc2O[C@H]1c1ccc2c(c1)OCO2 | -0.223% (inactive)
57 | C=C(C)CNC(=S)N/N=C/c1ccccc1OCC(=O)O | 7.3% (inactive)
58 | O=C(CC(n1cncn1)C(Cl)(Cl)Cl)c1ccc([N+](=O)[O-])cc1 (configuration not stated) | -0.311% (inactive)
59 | COc1ccc(N=C(C)c2sc3ccccc3c2O)cc1 | -5.39% (inactive)
60 | Cc1cc2c(c(=O)n1Cc1ccccc1)C1O[C@](CCCCN3C(=O)c4ccccc4C3=O)(Cc3ccccc31)O2 | -1.41% (inactive)
61 | CN(C)/C=C1/Nc2ccccc2C1=O | -30.5% (active)
62 | COc1ccc(C2=Nn3c(nnc3-c3ccccc3O)SC2)cc1 | -2.11% (inactive)
63 | O=C1C2C3C=CC(C3)C2C(=O)N1c1ccc(-c2nc3ccccc3c(=O)o2)cc1 (configuration not stated) | -9.8% (inactive)
64 | COC(=O)[C@@]1(Cc2ccc(F)cc2)[C@H]2c3cc(C(=O)N4CCCC4)n(C[C@H](O)CO)c3C[C@H]2CN1C(=O)c1ccccc1 | 4.89% (inactive)
65 | O=C(COCc1cc(-c2ccc3c(c2)OCO3)on1)N1CCN(c2cccc(Cl)c2)CC1 | -0.674% (inactive)
66 | CC(C)(C)NC(=O)COc1ccc(CNc2ccc3[nH]c(=O)[nH]c3c2)cc1 | -49.7% (active)

Row | Structure (SMILES) | activity change, negative = inhibition
67 | O=C(Nc1cc(C(=O)Nc2ccc(S(=O)(=O)O)cc2)cc(C(=O)Nc2ccc(S(=O)(=O)O)cc2)c1)Nc1cc(C(=O)Nc2ccc(S(=O)(=O)O)cc2)cc(C(=O)Nc2ccc(S(=O)(=O)O)cc2)c1 | 4.94% (inactive)
68 | CC(C)CNC(=S)NC(=O)c1ccc(Cl)cc1 | -5.21% (inactive)
69 | COC(=O)N1C(/C=C/C=C/c2ccc(OC)cc2)=Cc2ccccc2C1CC(C)=O (configuration not stated) | -0.194% (inactive)
70 | Cc1ccc(C23CC4CC(CC(C(=O)NCC(=O)O)(C4)C2)C3)cc1 | 6.61% (inactive)
71 | O=[N+]([O-])c1ccc(N/N=C/c2ccccc2)cc1 | 1.24% (inactive)
72 | Cc1cc(C(F)F)n2nc(C(=O)Nc3ccc(S(=O)(=O)NC45CC6CC(CC(C6)C4)C5)cc3)nc2n1 | 0.756% (inactive)
73 | CCOc1ccccc1/C=N/NC(=O)CNC(=O)COc1ccccc1 | -43.5% (active)
74 | Cc1ccc(Cn2c(C)c3cnn(CC(=O)NCc4ccccn4)c(=O)c3c2C)cc1 | 0.293% (inactive)
75 | COc1cccc(C(=O)Nc2nnc(S(=O)(=O)N3CCCCC3)s2)c1 | -31.6% (active)
76 | CC(C)C1=CC2=CC[C@@H]3[C@](C)(CO)CCC[C@]3(C)C2CC1 (some centres not stated) | -1.26% (inactive)
77 | Cc1onc(-c2ccccc2Cl)c1C(=O)OCC(=O)c1ccccc1 | -1.67% (inactive)
78 | Cc1cc(C(=O)N/N=C/c2ccccn2)c2ccccc2n1 | 0.262% (inactive)
79 | COCCNC(=O)CN(Cc1ccco1)C(=O)CCC(=O)Nc1nccs1 | 0.963% (inactive)
80 | COc1ccc2cc1Oc1ccc(cc1)C[C@H]1c3cc(c(OC)cc3CCN1C)Oc1c(O)c(OC)cc3c1[C@H](C2)N(C)CC3 | 3.01% (inactive)
81 | CCOC(=O)c1cc2occc2n1CC(=O)NC1CCC(C)CC1 (configuration not stated) | -0.298% (inactive)
82 | Cc1ccc(C(=O)NCCN2CCOCC2)cc1C | 3.18% (inactive)
83 | COc1cccc(CNC(=O)CCC2CCCN(Cc3ccc(OC(F)F)cc3)C2)c1 (configuration not stated) | 5.02% (inactive)
84 | CCCCC/C=C\C/C=C\C/C=C\CCCCC(=O)NCC(=O)O | 4.26% (inactive)
85 | Cc1cc(C)cc(C#CC2C=CC(Oc3ccc(C4CCCC4)cc3)C(CO)O2)c1 (configuration not stated) | -0.466% (inactive)
86 | COC(=O)C1=C(C(=O)OC)[C@@H]2N(C)c3ccccc3[C@@]23C[C@@H](C(=O)OC)N(S(=O)(=O)c2cccs2)C3=N1 | -0.105% (inactive)
87 | COc1ccccc1S(=O)(=O)c1c(C)cc(C)[nH]c1=O | 0.55% (inactive)
